Screening results deposited in PubChem BioAssay by National Center for Advancing Translational Sciences (NCATS).
In the library only some 12% were active in any assay of this set; here they are far more common.
G9a block – blocks human histone lysine methyltransferase G9a | G9a H3K9 monomethylation, AlphaScreen, 2 h | Potency, µM (doses to about 102 µM), without a hit: at the highest dose activity, negative = inhibition, actives largely listed as inhibitors | 350,000 tested, 8.8% active | AID 504332; note: % is set by controls: 0 for no effect and ±100 for the full control effect; nearly all actives have a fitted effect of over 75% in size
Target sequence (Q96KQ7 913-1193 limits assumed): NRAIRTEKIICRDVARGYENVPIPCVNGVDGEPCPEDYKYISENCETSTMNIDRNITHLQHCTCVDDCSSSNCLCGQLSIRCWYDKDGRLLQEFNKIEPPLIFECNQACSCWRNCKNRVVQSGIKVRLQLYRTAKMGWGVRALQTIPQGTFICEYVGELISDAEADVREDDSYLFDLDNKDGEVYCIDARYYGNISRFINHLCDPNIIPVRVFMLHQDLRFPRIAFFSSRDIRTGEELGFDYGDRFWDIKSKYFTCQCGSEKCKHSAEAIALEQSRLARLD
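G9a (20 nM) was preincubated 15 min with compound, then reacted 2 h at room temperature with 500 nM biotin-H3K9 peptide and 20 µM SAM. Monomethyl-H3K9 detected by AlphaScreen using anti-H3K9me1 antibody.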
BAZ2B inh – BAZ2B (human) inhibition | Q9UIF8 | AlphaScreen BAZ2B-H3K14Ac peptide displacement | Potency, µM (top dose mostly 114 µM), for the others: top-dose activity change, negative = inhibition, hits mostly inhibitors | 360,000 tested, 4.4% active | AID 504333; note: % is set by controls: 0 for no effect and ±100 for the full control effect; nearly all actives have a fitted effect of over 60% in size
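AlphaScreen displacement of biotin-H3(5-23)K14Ac peptide (50 nM final) from BAZ2B (50 nM final) in PBS pH 7.4, 0.01% Tween-20; complex preformed 30 min RT, then compounds (top 110 uM) 30 min RT, beads 20 min dark.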
Sfp PPTase inh – blocks B. subtilis Sfp PPTase activity. Potency, µM, for the others: largest response in the series, negative = inhibition, hits mostly inhibitors. 310,000 tested, 3.5% active. Biochemical Sfp PPTase activity, qHTS;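 note: the enzyme is Sfp with the accession as filed and its product quenches rhodamine fluorescence; 0% = enzyme reaction without inhibitor and -100% = no enzyme wells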
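Compounds were incubated with enzyme (final 15 nM) for 15 min at room temperature before substrate addition started the reaction. Fluorescence at 525 nm excitation, 598 nm emission was recorded immediately and after 30 minutes.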
L3MBTL1 inh – inhibitors of human L3MBTL1. Potency, µM (titrated, usually from 57.1 µM), without a hit: at the top dose activity, negative = inhibition, actives largely listed as inhibitors. AlphaScreen L3MBTL1–H3K9me1 peptide binding. 230,000 tested, 0.66% active. AID 485360; note: % is set by controls: 0 for no effect and ±100 for the full control effect; nearly all actives have a fitted effect of over 60% in size
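Displacement of a biotinylated histone H3(1-15) peptide monomethylated at Lys9 (75 nM) from L3MBTL1 (50 nM) was measured by AlphaScreen after a 30 min room-temperature compound incubation; cefsulodin titration served as intraplate control.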
HP1b chromo inh – inhibitors of HP1-beta chromodomain binding to methylated histone tails; P83916; 390,000 tested, 0.56% active; Potency, µM (top dose mostly 114 µM), for inactives: at the highest dose activity change, negative = inhibition, usual class: inhibitors; AlphaScreen HP1-beta / biotin-H3K9me3 peptide binding; note: nearly all actives have a fitted effect of over 70% in size
Target sequence (P83916 whole entry, looked up): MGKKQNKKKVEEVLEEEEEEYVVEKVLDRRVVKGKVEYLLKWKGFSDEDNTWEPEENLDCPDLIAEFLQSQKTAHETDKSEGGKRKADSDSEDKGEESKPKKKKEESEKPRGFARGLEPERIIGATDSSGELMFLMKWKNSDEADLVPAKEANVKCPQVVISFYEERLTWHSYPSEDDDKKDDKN
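HP1-beta protein (50 nM final) preincubated 30 min at room temperature with biotinylated H3(1-18)K9me3 peptide (50 nM) in PBS pH 7.4, 0.01% Tween-20, then compound added for 30 min. AlphaScreen streptavidin donor/nickel chelate acceptor beads (10 ug/mL final), 30 min dark, luminescence read.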
JMJD2A Tudor – blocks the human JMJD2A Tudor domain. O75164. AlphaScreen JMJD2A-Tudor / H3K4me3 peptide binding. Potency, µM (top dose mostly 114 µM), for inactives: at the top dose activity change, negative = inhibition, usual class: inhibitors. 390,000 tested, 4.4% active; note: % is set by controls: 0 for no effect and ±100 for the full control effect; nearly all actives have a fitted effect of over 50% in size
Starred values were filed as active, the others as inactive; ? = inconclusive; . = not tested or not shown; ! = repeats disagree; [ ] = dose if it differs, or a comment. Calls come from the whole dose curve; as a rule, active = well fitted curve in the direction sought with a large enough effect; inconclusive = small, poorly fitted or top-dose-only effect, or another doubt; inactive = no such curve, though single readings can be large; an effect the other way counts as inactive or inconclusive. Potency is the fitted concentration of half-maximal effect.

SMILES	G9a block	BAZ2B inh	Sfp PPTase inh	L3MBTL1 inh	HP1b chromo inh	JMJD2A Tudor
F[Si-2](F)(F)(F)(F)F	19%[59 µM]	.	-3%	.	.	.
C#CCOCCOCCOCCNc1nc(N2CCN(C(=O)Cn3cc(CCCN=C(N)N)nn3)CC2)nc(N2CCN(C(=O)Cn3cc(CCCN=C(N)N)nn3)CC2)n1	25µM*	?	19%	-1%	.	.
O=C(NNS(=O)(=O)c1ccccc1[N+](=O)[O-])c1cccc([N+](=O)[O-])c1	-21%	-6%	-6%	3%	41%	10µM*
Oc1ccccc1C1C=C(c2ccc3c(c2)OCO3)NC(c2cccc(Cl)c2)N1 (stereo not drawn)	.	.	.	.	7%[57 µM]	2%[57.1 µM]
C#CCOCCOCCOCCNc1nc(N2CCN(C(=O)[C@H](CCCN=C(N)N)n3cc(C(N)[C@H](C)CC)nn3)CC2)nc(N2CCN(C(=O)[C@H](CC(N)=O)n3cc(C(N)[C@@H](C)CC)nn3)CC2)n1 (stereo partly drawn)	.	.	.	-16%	81%	?
O=C(CCN1CCN(c2ccc([N+](=O)[O-])cc2)CC1)c1ccc(Cl)cc1	14µM*	?	?	.	3%	?
CC1C(=O)N2CCCc3cc(S(=O)(=O)N4CCC(C(N)=O)CC4)cc1c32 (stereo not drawn)	13µM*	?	?	.	61%	-13%
O=C(Nc1ccc(N2CCCCCC2)cc1)c1ccc[nH]1	-26%[2.33 µM]	45µM*	.	-52%	?	50µM*
Cc1cc(C(=O)COC(=O)c2ccc(CO)cc2)c(C)n1CC1COc2ccccc2O1 (stereo not drawn)	4µM*	?	-9%	-17%	1%	-27%
Cc1ccc(OCC(=O)c2cc(C)n(-c3cc(C)on3)c2C)c([N+](=O)[O-])n1	50µM*	?	.	-19%	-9%	-32%
Cc1noc(C)c1C(=O)N1CCC2(CCN(Cc3ccccc3)CC2)CC1	-3%[12.7 µM]	.	17%	.	.	.
O=[N+]([O-])c1ccccc1S(=O)(=O)Nc1ccn(Cc2c(F)cccc2Cl)n1	-4%	-22%	6%	.	28%	-10%
CC[C@H](C)[C@H](NC(=O)[C@H](Cc1ccc(O)cc1)NC(=O)[C@H](Cc1cnc[nH]1)NC(=O)[C@H](CCCNC(=N)N)NC(=O)[C@H](CC(C)C)NC(=O)[C@H](C)NC(=O)[C@@H](N)CO)C(=O)N[C@@H](CC(N)=O)C(=O)N[C@@H](CC(C)C)C(=O)N[C@H](C(=O)N[C@H](C(=O)N[C@@H](CCCNC(=N)N)C(=O)N[C@@H](CCC(N)=O)C(=O)N[C@@H](CCCNC(=N)N)C(=O)N[C@@H](Cc1ccc(O)cc1)C(N)=O)[C@@H](C)O)[C@@H](C)CC	.	.	11%	.	.	.
Nc1ccc(S(=O)(=O)NCC(=O)OC2CCOC2=O)cc1[N+](=O)[O-] (stereo not drawn)	-2%[12.7 µM]	-13%	.	-9%	17%	-25%
COC(=O)N1CCC2(CC1)CN(c1cccc(-c3ccccc3)c1)C2	2%[12.7 µM]	.	79µM*	.	.	.
N#Cc1c2n(c3c(=S)nc[nH]c13)CCCCC2	.	-32%	-52%	-1%	-12%	35µM*
Cc1cc(Br)c(NC(=O)c2c(-c3c(Cl)cccc3Cl)noc2C)c(Br)c1	-13%[2.33 µM]	-1%	8%	9%	30%	-12%
Cc1cccc(-c2n[nH]c(=S)n2C)c1	28µM*	-2%	12%	17%	?	4.5µM*
Cc1ccc(S(=O)(=O)N=S(CCO)CCO)cc1	6%[59 µM]	6%	35%	8%	8%	-6%
O=C(CNS(=O)(=O)c1c(Cl)cccc1Cl)OCC(=O)c1ccc[nH]1	.	79µM*	-24%	-23%	16%	-27%
CC1(C)CC(=O)C(N=Nc2c(Cl)cc(Cl)cc2Cl)=C(O)C1	4%[59 µM]	?	-4%	-1%	-14%	50µM*
C=C(C)C(=O)Nc1cccc(C2=NOC3(C2)C[C@@H](C(N)=O)N(C(=O)C(=C)C)C3)c1 (stereo partly drawn)	?	5µM*	18%	.	8.9µM*	7.9µM*
Cc1ccsc1-c1nc(CN2CCCC2c2ccc(F)cc2)c(C)o1 (stereo not drawn)	-5%	-31%	7%	-5%	40%	-6%
O=C(COC(=O)/C=C/c1cccc(C(F)(F)F)c1)NC1CCCCCC1	15%[59 µM]	3%	.	6%	27%	-13%
Cc1ccc(N2C(=O)[C@@H]3[C@H](C2=O)[C@H]2C=CC=NN2[C@@H]3C(=O)Nc2ccc(Cl)cc2)cc1	3.2µM*	50µM*	40µM*	-3%	2%	-8%[57.1 µM]
CC[n+]1c(/C=C(/C)SC)sc2ccccc21	45µM*	?	?	14%	42%	-15%
